Results reported in PubChem BioAssay (Tox21).
Inconclusive results are not listed. Calls of active or inactive are those of the source. Unless noted, the call rests on the fitted dose curve; in most records, active means well fitted curve in the direction sought with a large enough effect in the repeat runs; inconclusive means weak or mixed curves; inactive means no such curve, though single readings can be large; an effect the other way counts as inactive or inconclusive.

Legend:
[1] = qHTS assay to identify small molecule antagonists of the retinoid acid receptor (RAR) signaling pathway - cell viability counter screen (AID 1159551); further: nearly all actives have a fitted effect of over 35% in size
In short: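 C3RL4 RARE-luciferase line; cpds + retinol 1 uM final, 6 h, 37 C/5% CO2; CellTiter-Glo ATP luminescence, 30 min RT.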

[2] = qHTS assay to identify small molecule antagonists of the retinoic acid receptor (RAR) signaling pathway (AID 1159552; further: nearly all actives have a fitted effect of over 50% in size; further: potency means the concentration at half of the fitted maximal effect)
In short: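 RARE-luc C3RL4 cells; cpds + 1 uM (final) retinol, 6 hr, 37 C/5% CO2; luciferase reagent, 30 min RT, luminescence readout. Inhibitors of retinol-driven signal scored.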

[3] = qHTS assay to identify small molecule agonists of the retinoic acid receptor (RAR) signaling pathway (AID 1159553)
In short: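 RARE-luc C3RL4 cells; overnight attachment 37 C/5% CO2; compound (DMSO) 6 hr; luciferase reagent, 30 min RT; luminescence read-out.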

[4] = qHTS assay to identify small molecule antagonists of the estrogen related receptor (ERR) signaling pathway from Tox21 library - cell viability counter screen (AID 1224834); further: nearly all actives have a fitted effect of over 30% in size
In short: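 Multiplexed viability counter screen in ERR cells: 17.5 h compound exposure at 37 C, CellTiter-Fluor added, 30 min at 37 C/5% CO2, fluorescence read.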

[5] = target: Luciferin 4-monooxygenase (Photinus pyralis) (UniProt P08659); assay: qHTS assay to identify small molecule inhibitors of firefly luciferase (AID 1224835); further: nearly all actives have a fitted effect of over 25% in size; further: potency means the concentration at half of the fitted maximal effect
In short: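 Quantitative HTS format; KM concentrations of both substrates. Purified P. pyralis FLuc activity quantified from luminescence images.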

[6] = qHTS assay to identify small molecule agonists of the constitutive androstane receptor (CAR) signaling pathway - cell viability counter screen (AID 1224836); further: nearly all actives have a fitted effect of over 45% in size; further: potency means the concentration at half of the fitted maximal effect
In short: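 HepG2 cells stably carrying hCAR and a CYP2B6-2.2kb reporter were plated 4 h, then given compounds at 15 concentrations plus PK11195 (final 0.75 uM). After 23 h at 37 C, viability was read by CellTiter-Fluor fluorescence.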

[7] = qHTS assay to identify small molecule antagonists of the constitutive androstane receptor (CAR) signaling pathway - cell viability counter screen (AID 1224837); further: series mostly up to about 92 µM; nearly all actives have a fitted effect of over 45% in size
In short: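 Read-out: CellTiter-Fluor fluorescence after 23 hr at 37 C/5% CO2. Cells: HepG2 double-stable for hCAR and CYP2B6-2.2kb. Compounds tested at 15 concentrations in the presence of CITCO, final concentration 50 nM.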

[8] = target: Nuclear receptor subfamily 1 group I member 3 (Homo sapiens) (UniProt Q14994); assay: qHTS assay to identify small molecule antagonists of the constitutive androstane receptor (CAR) signaling pathway (AID 1224838); further: nearly all actives have a fitted effect of over 40% in size; further: potency means the concentration at half of the fitted maximal effect
In short: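 Read-out: ONE-Glo luciferase luminescence after 30 min at room temperature. HepG2-CYP2B6-hCAR double-stable cells, compounds in 15-point titration plus 50 nM CITCO final, 24 h at 37 C/5% CO2.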

[9] = target: Nuclear receptor subfamily 1 group I member 3 (Homo sapiens) (UniProt Q14994); assay: qHTS assay to identify small molecule agonists of the constitutive androstane receptor (CAR) signaling pathway (AID 1224839); further: nearly all actives have a fitted effect of over 15% in size; further: potency means the concentration at half of the fitted maximal effect
In short: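 HepG2 cells stably expressing hCAR and a CYP2B6-2.2kb luciferase reporter were treated with compounds at 15 concentrations plus 0.75 uM PK11195 (final) for 24 h at 37 C; luminescence was read after ONE-Glo addition.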

[10] = qHTS assay to identify small molecule antagonists of the estrogen related receptor signaling pathway with the pleiotropic PPARgamma coactivator (PGC) from Tox21 10K library - cell viability counter screen (AID 1224840; active means well fitted cell-killing curve with a large enough effect in the repeat runs, not every such curve was filed as active; further: nearly all actives have a fitted effect of over 40% in size)
In short: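 Fluorescence read-out of CellTiter-Fluor viability reagent, added after cells had been exposed to compound in DMSO for 17.5 h at 37 C; 30 min development at 37 C/5% CO2. Cells: PGC/ERR line, 2,000/well.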

[11] = qHTS assay to identify small molecule antagonists of the estrogen related receptor signaling pathway with the pleiotropic PPARgamma coactivator (PGC) from Tox21 10K library (AID 1224841; call rule not given here; further: actives are mostly falling curves and most rising ones were filed inactive; nearly all actives have a fitted effect of over 50% in size; further: potency means the concentration at half of the fitted maximal effect)
In short: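 Luminescence read-out (One-Glo luciferase reagent, 30 min at room temperature) from PGC/ERR cells exposed to DMSO-dissolved test compounds for 18 h at 37 C; cells, 2,000 per well, had been preincubated 6 h before compound transfer.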

[12] = qHTS assay to identify small molecule agonists of the estrogen related receptor signaling pathway with the pleiotropic PPARgamma coactivator (PGC) from Tox21 10K library (AID 1224842); further: nearly all actives have a fitted effect of over 15% in size
In short: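 PGC/ERR reporter cells (NTP line) were seeded 2,000 per well, rested 6 h at 37 C/5% CO2, then pin-dosed with compounds in DMSO for 18 h at 37 C; luciferase read by One-Glo luminescence after 30 min at room temperature.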

[13] = qHTS assay to identify small molecule agonists of the RXR signaling pathway - cell viability counter screen (AID 1159529);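 further: HEK 293T cells carrying an RXR-alpha UAS beta-lactamase reporter; series mostly up to about 77 µM; nearly all actives have a fitted effect of over 50% in size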
In short: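 RXR-alpha-UAS-bla HEK 293T cells in medium with 2% charcoal-stripped FBS were preincubated 5 hr, then exposed to compounds for 16 hr at 37 C. Viability was read as CellTiter-Glo luminescence after 30 min at room temperature.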

[14] = qHTS assay to identify small molecule antagonists of the estrogen related receptor (ERR) signaling pathway - cell viability counter screen (AID 1224818); further: series mostly up to about 46 µM
In short: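 Fluorescence from CellTiter-Fluor, read 30 min after reagent addition at 37 C, measured viability of ERR cells exposed to compounds for 17.5 h. Cells had settled 6 h before dosing.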

[15] = qHTS assay to identify small molecule antagonists of the estrogen related receptor (ERR) signaling pathway (AID 1224819;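 further: luminescence from an ERR-driven luciferase reporter measured with One-Glo reagent; series mostly up to about 46 µM; nearly all actives have a fitted effect of over 50% in size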)
In short: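 Luminescence readout (One-Glo, 30 min, RT) of ERR cell line after 18 h compound exposure at 37 C; cells seeded 2,000/well, pre-incubated 6 h, compounds pinned from DMSO stocks.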

[16] = qHTS assay to identify small molecule agonists of the estrogen related receptor (ERR) signaling pathway (AID 1224820)
In short: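 An ERR cell line provided by NTP was seeded at 2,000 cells per well and allowed to settle for 6 h before compounds in DMSO were added. After 18 h at 37 C, luciferase activity was measured by One-Glo luminescence.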

[17] = system: estrogen-related receptor alpha (ERRalpha) with PGC-1alpha coactivator, human; assay: qHTS assay to identify small molecule antagonists of the estrogen related receptor signaling pathway with the pleiotropic PPARgamma coactivator (PGC) (AID 1224821; calls by dose curve)
In short: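 A PGC/ERR cell line supplied by NTP is seeded, allowed 6 h at 37 C, and treated with test compounds in DMSO for 18 h. Signal is then measured as luciferase luminescence using One-Glo.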

[18] = qHTS assay to identify small molecule antagonists of the estrogen related receptor signaling pathway with the pleiotropic PPARgamma coactivator (PGC) cell viability counter screen (AID 1224822; further: potency means the concentration at half of the fitted maximal effect)
In short: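 Fluorescence read-out of CellTiter-Fluor after 30 min at 37 C; PGC/ERR cells, 2,000 per well, had been exposed to DMSO-dissolved compounds for 17.5 h following a 6 h pre-incubation.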

[19] = qHTS assay to identify small molecule agonists of the estrogen related receptor signaling pathway with the pleiotropic PPARgamma coactivator (PGC) (AID 1224823)
In short: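 Compounds dissolved in DMSO are added by pin tool to PGC/ERR cells that have settled for 6 h, and incubation continues 18 h at 37 C. Reporter output is measured as One-Glo luminescence.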

Measured: Potency

Luciferin 4-monooxygenase (Photinus pyralis), sequence (P08659 whole entry, looked up): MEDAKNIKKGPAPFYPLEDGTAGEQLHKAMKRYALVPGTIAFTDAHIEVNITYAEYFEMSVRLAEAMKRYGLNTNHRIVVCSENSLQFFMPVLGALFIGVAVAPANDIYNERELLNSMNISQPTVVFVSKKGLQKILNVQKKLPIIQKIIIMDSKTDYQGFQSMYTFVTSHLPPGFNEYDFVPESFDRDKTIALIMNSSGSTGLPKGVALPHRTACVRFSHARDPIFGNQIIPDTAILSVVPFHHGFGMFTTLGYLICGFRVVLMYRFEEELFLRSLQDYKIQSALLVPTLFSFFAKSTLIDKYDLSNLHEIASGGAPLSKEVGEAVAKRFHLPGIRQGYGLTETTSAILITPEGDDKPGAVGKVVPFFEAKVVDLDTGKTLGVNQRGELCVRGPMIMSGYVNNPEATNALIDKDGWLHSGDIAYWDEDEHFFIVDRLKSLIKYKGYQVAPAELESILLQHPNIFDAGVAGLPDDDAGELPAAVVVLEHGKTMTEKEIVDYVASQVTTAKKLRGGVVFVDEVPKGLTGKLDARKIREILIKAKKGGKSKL
Nuclear receptor subfamily 1 group I member 3 (Homo sapiens), sequence (Q14994 whole entry, looked up): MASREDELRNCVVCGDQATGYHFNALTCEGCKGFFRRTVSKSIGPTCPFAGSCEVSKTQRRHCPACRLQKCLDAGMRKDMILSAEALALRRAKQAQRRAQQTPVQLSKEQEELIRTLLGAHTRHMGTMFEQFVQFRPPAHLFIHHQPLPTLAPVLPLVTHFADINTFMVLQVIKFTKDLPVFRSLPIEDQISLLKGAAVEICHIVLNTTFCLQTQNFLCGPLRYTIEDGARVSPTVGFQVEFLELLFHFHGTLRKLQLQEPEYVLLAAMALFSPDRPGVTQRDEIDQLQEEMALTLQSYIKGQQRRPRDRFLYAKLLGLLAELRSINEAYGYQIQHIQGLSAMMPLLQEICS

COC1=CC(=O)O[C@@H](CCc2ccccc2)C1
inactive: [1] | [2] | [3] | [4] | [5] | [6] | [7] | [8] | [10] | [11] | [12]
active: [9] 56.7 µM

N#CCC#N
active: [6] 48.6 µM | [8] 61.1 µM
inactive: [13]

NC(=O)CI
inactive: [1] | [3] | [14] | [15] | [16] | [19] | [6] | [7] | [9] | [10] | [11]
active: [17] 11.9 µM | [18] 12.3 µM | [5] 80.4 µM

O=C(O)C1(c2ccc3c(c2)OC[C@H](Cc2ccc(-c4ccccc4)cc2)[C@H]3O)CCCC1
inactive: [1] | [2] | [3] | [6] | [7] | [8] | [10]
active: [5] 71 µM

Clc1ccc(C2(Cn3cncn3)CC(Br)CO2)c(Cl)c1 (centres undefined)
active: [9] 60.8 µM | [11] 24.2 µM
inactive: [13] | [5] | [8] | [12]

O=[N+]([O-])C(Br)(CO)CO
inactive: [4] | [6] | [11]

CO/N=C(/C(=O)OC)c1ccccc1COc1ccccc1C
inactive: [3] | [4] | [5] | [7] | [8] | [10] | [12]
active: [2] 7.7 µM | [9] 7.7 µM

O=C1C(Cl)C(CCl)CN1c1cccc(C(F)(F)F)c1 (centres undefined)
inactive: [4] | [5] | [6] | [7] | [8] | [9] | [10] | [12]

CCCCC(CC)COP(=O)(Oc1ccccc1)Oc1ccccc1 (centres undefined)
inactive: [2] | [3] | [4] | [5] | [6] | [7] | [8] | [10]
active: [9] 27.3 µM

NCCCNCCCN
inactive: [1] | [4] | [6] | [7] | [8] | [9] | [10]

COCC(C)N(C(=O)CCl)c1c(C)csc1C (centres undefined)
inactive: [1] | [5] | [6] | [7] | [10] | [12]
active: [11] 21.7 µM

CCCN(CC1CC1)c1c([N+](=O)[O-])cc(C(F)(F)F)cc1[N+](=O)[O-]
inactive: [3] | [4] | [5] | [6] | [7] | [8] | [10]

CO/C=C(/C(=O)OC)c1ccccc1COc1cccc(C(F)(F)F)n1
inactive: [13] | [3] | [5] | [8] | [10]
active: [9] 3.85 µM
